Measurements: PubChem BioAssay AID1347419 (Sanford-Burnham Center for Chemical Genomics, 2020)
Out of some 99,000 compounds screened, about 820 (0.83%) were called active. The list comes from a sample in which actives are over-represented; it also holds similar structures and randomly drawn compounds. A number with no mark means an inactive call.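 The calls were made as follows: active = Z-score of -3 or lower, scaled per plate to the spread of control and sample wells; inactive = z-score above -3.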

molecular target: Protein-tyrosine kinase 2-beta (Homo sapiens) (UniProt Q14289); experiment: Pyk2 FERM oligomerization blockers – Q293 cells, FERM NanoBiT luminescence, HTS, primary screen (AID 1347419); set-up: dose or concentration left out as unconfirmed; details: hits give low values;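 also: the deposit names both 25 µM and 10 µM; negative z-score means lost luminescence so less FERM oligomerization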
Sequence (Q14289 whole entry, looked up): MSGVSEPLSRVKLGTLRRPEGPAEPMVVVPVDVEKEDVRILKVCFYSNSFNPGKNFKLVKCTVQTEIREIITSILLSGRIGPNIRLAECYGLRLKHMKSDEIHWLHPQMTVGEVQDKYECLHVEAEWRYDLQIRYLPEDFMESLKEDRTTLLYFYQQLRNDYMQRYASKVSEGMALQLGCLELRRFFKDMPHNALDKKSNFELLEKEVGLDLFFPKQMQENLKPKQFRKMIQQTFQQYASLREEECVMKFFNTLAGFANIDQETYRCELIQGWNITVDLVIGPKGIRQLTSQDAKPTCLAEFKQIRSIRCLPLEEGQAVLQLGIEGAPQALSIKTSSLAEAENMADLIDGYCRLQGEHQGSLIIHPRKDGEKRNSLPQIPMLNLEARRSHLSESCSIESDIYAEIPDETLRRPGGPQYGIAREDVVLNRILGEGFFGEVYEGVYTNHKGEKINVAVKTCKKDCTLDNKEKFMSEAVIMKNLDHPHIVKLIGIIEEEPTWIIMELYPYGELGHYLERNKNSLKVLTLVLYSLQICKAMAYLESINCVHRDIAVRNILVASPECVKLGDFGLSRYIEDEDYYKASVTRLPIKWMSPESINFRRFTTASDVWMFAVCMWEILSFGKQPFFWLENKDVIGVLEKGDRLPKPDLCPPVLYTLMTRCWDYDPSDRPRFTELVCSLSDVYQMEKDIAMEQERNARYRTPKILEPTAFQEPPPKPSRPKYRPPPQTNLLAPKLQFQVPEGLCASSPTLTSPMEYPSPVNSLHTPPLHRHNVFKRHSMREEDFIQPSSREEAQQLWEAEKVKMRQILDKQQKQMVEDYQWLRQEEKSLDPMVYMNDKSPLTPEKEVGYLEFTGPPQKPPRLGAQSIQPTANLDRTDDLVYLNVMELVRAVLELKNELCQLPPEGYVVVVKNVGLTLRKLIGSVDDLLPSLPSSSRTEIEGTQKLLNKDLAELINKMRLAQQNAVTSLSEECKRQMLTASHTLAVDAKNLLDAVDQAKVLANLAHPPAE

Compound | z-score
CCCc1[nH]nc2c1C(c1c(C)nn(-c3ccccc3)c1Cl)C(C#N)=C(N)O2 (stereo unspecified) | 0.22
CC(=C/c1ccccc1)/C=N/NC(=O)c1cc(C)oc1C | -0.05
O=C(Nc1ccc2c(c1)OCCO2)c1ccncc1 | 0.87
Cc1cccc(C(=O)c2cccc(C)c2)c1 | 0.43
COC(=O)c1ccccc1NC(=O)CSc1nnnn1C | 0.19
COc1ccc(Br)cc1CN(C)CC(=O)Nc1cc([N+](=O)[O-])ccc1OC | -1.86
COC(=O)C1=NNC2(c3ccc(C)cc3)C(=O)N(c3cccc(C)c3C)C(=O)C12 (stereo unspecified) | -0.49
Cc1ccc(O)c(CCc2ccccc2)n1 | 0.72
Nc1nc(SCc2ccc([N+](=O)[O-])cc2)c2ncn(C3OC(CO)C(O)C3O)c2n1 (stereo unspecified) | 1.34
Cc1ccc(C(C)NC(=O)Cn2nc(C)c([N+](=O)[O-])c2C)cc1 (stereo unspecified) | 0.63
Cc1ccc(S(=O)(=O)NNC(=O)Nc2cccc3ccccc23)cc1 | -1.37
CCOC(=O)c1cc(-c2nnc(-c3cc(OC)c(OC)c(OC)c3)o2)c(C)nc1C | 0.08
CCN1CCCC1CNc1ncnc2c1[nH]c1ccc(F)cc12 (stereo unspecified) | 1.26
CCCc1nc2ccccc2c(C(=O)OCc2nnc(-c3cc(OC)c(OC)c(OC)c3)o2)c1CC | -3.12 (active)
O=C(CSC(=S)N1CCOCC1)c1ccccc1 | 0.14
CC(C)CC(=O)NC(=S)Nc1cc(C(=O)O)ccc1Cl | 0.14
Cc1cc([N+](=O)[O-])ccc1NC1CCCC1 | 0.61
CCCCN(C)c1ccc([N+](=O)[O-])cc1 | -0.3
CC(C)OCCCNc1ncnc2c1[nH]c1ccc(F)cc12 | -1.09
CC1(c2cccc([N+](=O)[O-])c2)CC(C)(C)N(C(=O)c2ccccc2)c2ccccc21 (stereo unspecified) | -0.67
Cc1ccc(Nc2nnc(SCC(=O)c3cc4ccccc4o3)s2)cc1C | -0.02

Compound | z-score
CCCN1C(=O)C(Cc2nc3ccccc3c(=O)n2-c2ccccc2)c2cc(C)ccc21 (stereo unspecified) | 0.19
CCOc1ccc(NC(=O)CCC(=O)N/N=C/c2ccc([N+](=O)[O-])s2)cc1 | 0.19
Cc1ccc2nc(-c3cccnc3)c(NC3CCCC3)n2c1 | 0.15
Cc1ccc(CNC(=O)COc2ccc3c(c2)CCC3)cc1 | 1.09
CCCOc1ccc(Cn2ccnc2)cc1[N+](=O)[O-] | 1.5
O=C(CCN1C(=O)c2ccccc2C1=O)Nc1ccncc1 | 0.81
Cc1ccc(NC(=O)Cn2cccc2C2=NC(c3ccccc3)CO2)c(C)c1 (stereo unspecified) | -0.85
Cc1cc(C)cc(C(=O)NC(=S)Nc2ccc3[nH]c(=O)[nH]c3c2)c1 | 0.78
CCOC(=O)c1c(NC(=O)C2CCN(S(=O)(=O)c3ccc(Cl)cc3)CC2)sc2c1CCCC2 | 0.49
CCCc1nc2ccccc2c(C(=O)OCC(=O)c2ccc3c(c2)NC(=O)CO3)c1CC | -1.42
CN(C)c1cc[n+](Cc2ccccc2)cc1 | 0.16
Cc1cccc(N2CCN(C(c3ccccc3)c3nnnn3CC3CCCO3)CC2)c1C (stereo unspecified) | -3.18 (active)
COC(=O)N/N=C/c1cn(CCCOc2ccc(C)cc2)c2ccccc12 | -1.26
O=C(Nc1ccc2c(c1)OCCO2)c1ccc(Cl)c(S(=O)(=O)N2CCCCC2)c1 | -3.16 (active)
CCOc1cc(-c2cc(-c3ccc(OC)cc3)nc(N)c2C#N)ccc1O | -3.73 (active)
CCOc1ccc(NC(=S)NC(=O)/C=C/c2ccc(OC)cc2)c([N+](=O)[O-])c1 | 0.72
COc1ccc(-c2cc(C(F)(F)F)nc(NCc3cccnc3)n2)cc1 | -3.51 (active)
Cc1nn(Cc2ccccc2)c2c1C(c1ccccc1)C(C#N)=C(N)O2 (stereo unspecified) | -3.32 (active)
COc1ccc(C2CC(=O)Nc3sc(=N)c4c(N)c(C#N)c(N)nc4c32)cc1OC (stereo unspecified) | -1.89
CC(=O)Oc1c(C(=O)c2nnc(C)o2)c(=O)n(Cc2ccccc2)c2ccccc12 | 0.7
CCOC(=O)c1c(-c2ccc(C)cc2C)csc1NC(=O)CSc1nnnn1C | -3.44 (active)

Compound | z-score
COc1ccc(CC(=O)Nc2cc(S(=O)(=O)N3CCCCC3)ccc2N2CCN(C)CC2)cc1 | 0.23
Cc1[nH]c(=O)c(C(=O)/C=C/c2ccccc2)c2c1CCCC2 | -3.31 (active)
COc1ccc(-c2nn(-c3ccccc3)cc2C(=O)Nc2nc(CC(C)=O)ns2)cc1 | -3.37 (active)
Cc1cccc(-n2c(SCC(N)=O)nc3c(c2=O)C2(CCCCC2)Cc2ccccc2-3)c1 | 1.27
COCCCNC(=O)CNC(=S)N(Cc1cc(OC)c(OC)c(OC)c1)C1CCCC1 | 0.81
COC(=O)c1ccc(C(=O)OC)c(NC(=S)N2CCN(c3cc(Cl)ccc3C)CC2)c1 | 0.27
Cc1ccc(-c2nnc(-c3ccc(NC(=O)c4cccs4)cc3)o2)cc1 | -0.15
COc1ccc(-c2cc(C3CCN(c4ncccc4[N+](=O)[O-])CC3)[nH]n2)cc1 | -3.98 (active)
Cc1cccc(Nc2ccccc2C(=O)NCc2ccco2)c1C | -0.62
CNc1ccc(NC(C)=O)cc1[N+](=O)[O-] | -0.8
O=C(CNCc1ccc(F)cc1)Nc1ccccc1-c1ccccc1 | -0.24
NC(=O)CCC(NS(=O)(=O)c1ccc(Cl)cc1)C(=O)NCc1ccccc1Cl (stereo unspecified) | -0.26
O=C(Nc1ccccc1N1CCN(C(=O)c2ccccc2)CC1)c1ccc2c(c1)OCO2 | -3.44 (active)
COc1ccc(/C=N/N=C/c2c[nH]c(=O)c(C#N)c2Nc2ccccc2)cc1 | 0.79
CCc1ccc(C2N3CC4([N+](=O)[O-])CN2CC([N+](=O)[O-])(C3)C4(C)C)cc1 (stereo unspecified) | 0.28
COc1cccc(C(=O)Nc2cc3c(cc2Br)OCCCO3)c1 | 0.23
Cc1ccc(C(=O)Nc2ccc3c(c2)OCO3)cc1S(=O)(=O)N1CCCCC1 | -0.16
CCCN1C2=C(C(=O)CCC2)C(c2ccc(O)c(Br)c2)C2=C1CCCC2=O | -3.69 (active)
N#Cc1c(NC(=O)CCCN2C(=O)c3ccccc3C2=O)oc(-c2ccccc2)c1-c1ccccc1 | -3.57 (active)
